In the library only some 3.6% were active in any assay of this set; here they are far more common.
HTT promoter inh – HTT promoter inhibition; HEK293 HTT promoter firefly luciferase reporter, 24 h; Potency, µM (series often up to 57.5 µM), without a hit: at the top dose activity change, negative = inhibition, usual class: inhibitors; actives 0.93% (n = 48,000); further: nearly all actives have a fitted effect of over 50% in size
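Luminescence was read after Dual-Glo reagent and a 10 min room-temperature incubation. Values were normalized to vehicle (0% activity) and zero RLU (-100% activity). Reporter HEK293 cells had been exposed to compounds (up to 57.5 uM final) for 24 h.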
HTT-AS act – HTT-AS promoter activation; actives 0.24% (n = 48,000); HEK293 HTT-AS promoter firefly luciferase reporter, 24 h; response scale: percent change from vehicle, -100% = no light; AID 1508624; Potency, µM (highest dose often 57.5 µM), inactives show at the top dose activity change, positive = activation, actives largely listed as activators; further: nearly all actives have a fitted effect of over 55% in size
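Quantitative HTS used concentration series of up to 57.5 uM final on HEK293 luciferase reporter cells, 24 h at 37 degrees C. Readout was Dual-Glo firefly luminescence.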
OvCa metastasis – blocks SKOV3ip1 adhesion and invasion in omental model. SKOV3ip1-GFP adhesion/invasion on 3D omental model, fluorescence. Potency, µM (doses to about 45.8 µM), for the others: at the top dose activity change, negative = inhibition, most hits filed as inhibitors. actives 0.1% (n = 46,000). AID 1963576;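 further: plate controls were DMSO wells for no effect and tomatine positive control wells for full effect; nearly all actives have a fitted effect of over 65% in size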
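Primary human omental fibroblast/mesothelial 3D culture pre-formed 48 h. SKOV3ip1-GFP cells added with compounds (0.36-46 umol/L), incubated 2 h RT/16 h 37 C, fixed; GFP cells quantified at 488/509 nm.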
S16 F2sN tox – toxic to S16 Pmp22-F2sN Schwann cells | Potency, µM (series often up to 57.5 µM), for the others: at the top dose activity change, negative = cytotoxicity, actives largely listed as cytotoxic | S16 Pmp22-F2sN Schwann cells viability, CellTiter-Glo, 24 h | actives 0.48% (n = 43,000); further: on the % scale 0 is the no-effect control and ±100 the full control effect; nearly all actives have a fitted effect of over 65% in size
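S16 Schwann cells carrying the Pmp22-F2sN reporter, seeded in 1536-well format, were exposed to library compounds for 24 h at 37C. Viability was read as CellTiter-Glo luminescence after 15 min at room temperature.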
PMP22 txn prim – modulators of PMP22 gene transcription in S16 Schwann cells; S16 Pmp22-F2sN Schwann cells (luciferase reporters placed in the Pmp22 gene), FLuc/NLuc coincidence luminescence, 24 h; AID 1508649; actives 2% (n = 43,000); Potency, µM (top dose mostly 57.5 µM), for inactives: top-dose activity change, negative = inhibition, actives largely listed as inhibitors; active means clear falling dose curves in both reporters; inconclusive means both reporters move, but less clearly or upward; inactive means either reporter flat; the % is the NLuc reporter signal; further: on the % scale 0 is the no-effect control and ±100 the full control effect
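Reporter cells (S16 Pmp22-F2sN, 500–1,000 per well) exposed to compounds for 24 h, 37C, 5% CO2; lysis with FLuc read after 10 min, then Stop&Glo and NLuc read after 10 min.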
mTORC1 inh – reduces mTORC1 signaling in Tsc2 and p53 null MEF cells; AID 493208; Tsc2-/- p53-/- MEF, phospho-rpS6 immunofluorescence/PI, 24 h; Potency, µM (series often up to 38.3 µM), without a hit: at the highest dose activity change, negative = inhibition, hits mostly inhibitors; actives 0.78% (n = 44,000);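 further: plate controls were DMSO for no effect and rapamycin for full effect; nearly all actives have a fitted effect of over 50% in size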
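Read-out: phospho-S6 Alexa-488 intensity over PI intensity per well, scored as % active cells using thresholds from rapamycin (7.5 nM) and DMSO controls. Tsc2-/-, p53-/- MEFs exposed to compound for 24 h; PI cell count recorded as viability.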
* hit, by the source's call; i = inactive; ? = inconclusive; · = no result shown; [ ] = another dose, or the depositor's remark. Unless noted, the call rests on the fitted dose curve; in most records, active means well fitted curve in the direction sought with a large enough effect; inconclusive means small, poorly fitted or top-dose-only effect, or another doubt; inactive means no such curve, though single readings can be large; an effect the other way counts as inactive or inconclusive. Potency means the concentration at half of the fitted maximal effect.

SMILES	HTT promoter inh	HTT-AS act	OvCa metastasis	S16 F2sN tox	PMP22 txn prim	mTORC1 inh
CCOC(=O)[C@@H](N)Cc1ccc(-c2cc(O[C@H](c3ccc(Cl)cc3-n3ccc(C)n3)C(F)(F)F)nc(N)n2)cc1	-7.3%	-18.6%	-11.7%	·	·	·
NC(=O)c1ncn([C@@H]2O[C@H](CO)[C@@H](O)[C@@H]2O)n1	2.0%	-9.9%	-12.0%	·	·	·
CCN(C(=O)CSc1nc2ccccc2nc1Cc1ccc(F)cc1)c1cccc(C)c1	-18.4%	-22.3%	42.6%	-15.1%	-50.8%	3.9%
Cc1cc(Cl)ccc1NC(=O)CN1C(=O)C(=O)c2ccccc21	-10.5%	-11.6%	-7.4%	?	?	10.4µM*
COc1ccccc1Nc1nn2c(=O)c3ccc(C(=O)NCCc4ccccc4)cc3nc2s1	7.08µM*	-73.3%	?	8.91µM*	5.62µM*	?
Cc1cccc(NC(=O)Cn2cc(C(=O)C3CCCCC3)c3ccccc32)c1C	?	-58.4%	-0.4%	?	10µM*	-12.4%
CCCOc1ccc(C(=O)Nc2ccc(NC(=O)c3ccc(Br)cc3)cc2)cc1	-2.7%	-2.3%	0.2%	1.5%	-1.4%	3.7%
O=C(c1ccc(Nc2nc3ccccc3n3nnnc23)cc1)N1CCN(c2ccc(F)cc2)CC1	-8.0%	-6.9%	-5.8%	?	4.01µM*	3.5%
Cc1ccc(S(=O)(=O)C(CNS(=O)(=O)c2ccc(F)c(C)c2)c2cccs2)cc1 (configuration not stated)	?	-31.2%	14.5%	25.1µM*	?	-3.9%
Cc1cc(F)ccc1NC(=O)c1csc2c1CCC(C)C2 (configuration not stated)	53.0%	3.16µM*	i	0.1%	?	-1.3%
Cn1nnnc1SCCCNCc1ccccc1OCc1ccc(Cl)cc1	-38.3%	-21.0%	i	-22.8%	?	13.1µM*
COc1ccc(Nc2cc(C)nc(-n3nc(C)cc3C)n2)cc1Cl	12.6µM*	-74.7%	2.6%	?	5.53µM*	?
Cc1nn(-c2ccc(F)cc2)c(-n2cccc2)c1C(=O)N1CCN(c2ccc(F)cc2)CC1	28.2µM*	-34.2%	i	-1.8%	-2.8%	-13.7%
CCOC(=O)c1ccc(N2C(=O)c3n[nH]c(-c4ccco4)c3C2c2ccc(F)cc2)cc1 (configuration not stated)	?	-57.5%	i	?	?	-0.3%
CCOc1cc(Cl)c(S(=O)(=O)n2cc(C)nc2CC)cc1Cl	15.8µM*	-68.8%	i	?	?	-1.8%
Cc1cccc2nc(-c3ccccn3)c(Nc3ccccc3)n12	?	-41.3%	-13.7%	-6.0%	?	-10.5%
CC(=O)Nc1ccc(NC(=O)c2nc(S(=O)(=O)Cc3ccc(F)cc3)ncc2Cl)cc1	?	-94.2%	3.16µM*	3.55µM*	1.89µM*	5.21µM*
COc1ccccc1OCc1nc(-c2cccc(C)c2)no1	68.8%	10µM*	7.1%	1.9%	18.8%	20.3%
CCOC(=O)[C@H]1O[C@H]1C(=O)N[C@@H](CC(C)C)C(=O)NCCC(C)C	-9.6%	-7.4%	0.9%	·	·	·
COc1cccc(Cn2c(NCc3ccc(C)cc3)nc3c2c(=O)n(C)c(=O)n3C)c1	9.1%[11.5 µM]	14.3%[11.5 µM]	2.3%	-6.0%	-23.9%	-7.4%
COc1cccc(Nc2sc(C(=O)c3ccc(Cl)cc3)c(N)c2C(=O)NCc2ccc(C)cc2)c1	?	-37.7%	-2.8%	?	8.91µM*	?
C[C@H](NC(=O)Cc1cc(F)cc(F)c1)C(=O)N[C@@H]1C(=O)N(C)c2ccccc2-c2ccccc21	-1.4%	-16.0%	37.9%	·	·	·
O=c1[nH]c(=O)n([C@H]2C[C@@H](O)[C@@H](CO)O2)cc1C(F)(F)F	-12.2%	-19.5%	-1.9%	·	·	·
Cc1cnc(Nc2ccc(N3CCN(C)CC3)cc2)nc1Nc1cccc(S(=O)(=O)NC(C)(C)C)c1	-7.1%	-33.6%	-28.9%	·	·	·
